High-throughput results as filed in PubChem BioAssay.
The list is not random: actives were taken first. Their share in the collection is about 4.6%.
TIM10 inh: growth inhibitors of TIM10 yeast strain; S. cerevisiae TIM10 strain growth, BacTiter-Glo luminescence, 24 h; inhibition, % at 10 µM; 1.4% of 330,000 active; AID 463195;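 active = inhibition of 40% or more at the single tested concentration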;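 note: wild-type TIM10 isogenic control strain grown at permissive 25 °C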
NLRP3 yeast inh: NALP3 inhibition in yeast; Yeast reconstituted NLRP3/ASC/caspase-1, beta-gal luminescence, 24 h; inhibition, % at 10 µM; 0.39% of 330,000 active; AID 2825;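 active = inhibition of 50% or more; inactive = inhibition below 50%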;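 note: plate controls were induced DMSO wells for no effect and uninduced yeast grown without galactose for full effect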
SKKanGAS inh: inhibitors of SKKanGAS S. pyogenes growth in kanamycin (SK-promoter or general growth effect). AID 1662. 1.3% of 300,000 active. inhibition, % at 7.5 µM. BacTiter-Glo, 6 h;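 active = mean replicate score, as percent of positive control median, at least 50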;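 note: strain carries kanamycin resistance gene driven by streptokinase promoter and grows in 40 µg/ml kanamycin; loss of luminescence reflects streptokinase promoter inhibition or plain growth inhibition; 0% = median of DMSO wells and 100% = positive control at its reference dose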
tim23-1 inh: inhibits growth of tim23-1 mutant yeast | inhibition, % at 20 µM | 1.3% of 330,000 active | S. cerevisiae tim23-1 growth, BacTiter-Glo luminescence, 24 h | AID 463212;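 active = growth inhibition of the mutant yeast at or above 50%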;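 note: temperature-sensitive mutant grown at 25 °C; plate controls were DMSO-treated mutant yeast for no effect and medium wells lacking yeast for full effect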
PfHsp90 set2: inhibits growth of yeast expressing Plasmodium falciparum Hsp90; inhibition, % at 9.4 µM; 0.32% of 310,000 active; S. cerevisiae expressing PfHsp90, BacTiter-Glo ATP, 48 h; yeast lacking PDR1 and PDR3 efflux regulators; AID 504621;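 active = every replicate shows inhibition above about 80%, whatever the replicate mean, limit read from the data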;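 note: 0% = DMSO neutral controls and 100% = 20 µM radicicol positive controls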
tim10-1 inh: growth inhibitors of tim10-1 mutant yeast. inhibition, % at 20 µM. S. cerevisiae tim10-1 ts strain growth, BacTiter-Glo, 24 h. AID 463190. 2.2% of 330,000 active;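 active = inhibition of at least 40%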;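 note: mutant grown at 25 °C; 0% = DMSO wells with yeast and 100% = wells holding no yeast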
TIM10 conf: TIM10 yeast growth inhibition, confirmed | shares compounds with TIM10 inh | S. cerevisiae tim10 strain growth, BacTiter-Glo luminescence, 24 h | inhibition, % at 10 µM | 63% of 4,600 active | AID 463215;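 active = inhibition of yeast growth at or above a set limit in either of two replicates at 10 µM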;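 note: this counterscreen used the strain with wild-type TIM10; 0% = yeast with DMSO and 100% = medium wells lacking yeast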
tim23-1 conf: tim23-1 yeast growth inhibition, confirmed | S. cerevisiae tim23-1 growth, BacTiter-Glo luminescence, 24 h | inhibition, % at 20 µM | 83% of 4,400 active | AID 463218 | shares compounds with tim23-1 inh;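 active = inhibition above about 39% in either of two replicate wells at 20 µM, limit read from the data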;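 note: temperature-sensitive tim23-1 mutant grown at 25 °C; 0% = DMSO wells with yeast and 100% = medium wells without yeast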
* marks the source's active call; other numbers are inactive results; / = not tested or not shown.

SMILES	TIM10 inh	NLRP3 yeast inh	SKKanGAS inh	tim23-1 inh	PfHsp90 set2	tim10-1 inh	TIM10 conf	tim23-1 conf
CC1NC(=O)c2ccccc2-n2c1nc1cc(F)ccc1c2=O (stereo not given)	6.1	18.8	/	28.7	/	9.4	/	/
O=C(COC(=O)/C=C/c1ccc(Cl)cc1)Nc1ccc2[nH]c(=O)[nH]c2c1	-12.1	4.9	-0.9	-2.7	-27.2	-1.9	/	/
Cc1ccc2cc3cc(C(=O)N4CC(C)CC(C)C4)oc3nc2c1 (stereo not given)	48.0*	-6.7	7.7	52.5*	31.3	38.0	39.2*	60.5*
COCc1cc(=O)[nH]c(SCCS(=O)(=O)c2ccc(Cl)cc2Cl)n1	43.8*	-11.4	6.2	57.7*	-17.0	31.0	35.1*	28.2
C=CCC1(C#N)C(SC)=NC2=C(C(=O)CC(C)(C)C2)C1c1ccc(Br)cc1 (stereo not given)	44.2*	13.7	10.1	55.0*	-12.9	39.4	32.0*	43.4*
CCOCC(=O)Nc1cc(C(=O)Nc2ccccc2)ccc1Cl	53.7*	6.4	-1.3	60.3*	7.3	19.2	45.0*	67.4*
O=C(N/N=C/c1cc(Br)cc(Cl)c1O)c1ccc2c(c1)OCO2	43.5*	9.1	89.5*	57.1*	-48.8	-3.2	31.4*	56.6*
COc1cccc2cc(C(=O)NCCc3ccccc3)oc12	50.3*	38.4	0.8	62.0*	-11.3	31.8	37.4*	76.7*
Cc1[nH]n(-c2ccccc2)c(=O)c1/C=C1/C=c2ccccc2=N1	/	/	-11.7	/	-10.5	/	/	/
Cc1ccc2c(c1)[C@H]1[C@H](CO2)[C@H](c2ccccc2)[C@]2(C)C(=O)Nc3ccc(Br)cc3C(=O)N12	24.0	7.6	/	27.7	-97.8	17.8	/	/
O=C(Cc1ccc([N+](=O)[O-])cc1)Oc1ccccc1	/	/	/	/	3.6	/	/	/
COc1ccc(Cl)cc1C(=O)O/N=C(\N)c1ccc(Cl)cc1	79.2*	12.1	-1.0	88.8*	2.0	28.6	83.3*	43.8*
Cc1ccc(-c2csc3ncnc(NCCN4CCOCC4)c23)cc1	15.7	20.2	-2.6	-43.6	-11.0	19.8	/	/
Cc1cc(C)c(OCC(=O)Nc2cccc(NC(=O)c3ccco3)c2)c(Br)c1	45.2*	29.9	27.4	55.4*	-2.1	17.9	28.8	43.5*
Cc1cccc(-c2nc(Nc3cccc(O)c3)c3ccccc3n2)c1	52.5*	37.7	17.4	77.9*	-44.4	6.1	50.5*	24.2
O=C(Nc1nccs1)c1ccc2c(=O)n3c(nc2c1)CCCCC3	49.4*	36.0	3.9	52.4*	9.9	6.3	43.6*	66.5*
CC1=C(C)/C(=N/OC(=O)c2cccc([N+](=O)[O-])c2)C=CC1=O	40.7*	-0.4	-0.5	61.7*	/	39.7	19.2	85.8*
O=C(C=Cc1ccccc1)c1c[nH]c2ccccc2c1=O	/	/	/	/	16.6	/	/	/
CCCCCCSc1cccc(-c2nc3ccc(Cl)cn3c2NCCCC)c1	/	/	/	/	-18.0	/	/	/
COc1ccc2cc3cc(C(=O)N4CCN(Cc5ccc6c(c5)OCO6)CC4)oc3nc2c1	40.2*	37.0	9.1	68.4*	1.1	38.7	-3.4	83.0*
Cc1ccccc1-c1noc(-c2ccc(O)cc2)n1	48.2*	21.4	12.4	87.7*	56.2	30.5	61.5*	73.2*
Cc1[nH]c(=O)[nH]c(=O)c1/C=N/NC(=O)[C@H](C)N	-7.0	-22.0	-5.8	1.0	-43.5	-16.6	/	/
COn1c(=O)c(-c2cccs2)[n+]([O-])c2ccccc21	43.4*	21.7	-3.7	51.5*	-61.8	36.2	1.1	63.7*
COc1ccc(C(=O)O/N=C(\N)Cc2ccc(Cl)cc2)cc1OC	79.0*	4.0	-1.7	67.6*	-17.3	-1.8	86.4*	49.0*
Cc1ccc2c(c1)COc1c3ccc(C(=O)NCC4CC4)cc3nn1-2	40.7*	15.5	11.4	61.1*	12.6	16.4	31.1*	53.6*
Nn1c(SCC(=O)Nc2ccc3c(c2)OCCO3)nncc1=O	3.5	0.9	-1.9	-13.5	-2.5	-19.1	/	/
